Here are results for 9 compounds from PubChem BioAssay (NCI).

About 83,000 compounds went through this panel and 20% of them were active in at least one assay; those are over-represented in the sample as a whole.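 How to read the values: 0–100, growth inhibition (40 = 60% inhibited); 0, no net growth; -100 to 0, cell death (-40 = 40% of starting cells died; -100 = all dead).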 Unmarked numbers belong to inactive results. Activity calls are given as the source filed them. The calls were made as follows: active = growth percent below 10; inactive = the rest.

What all share (test): NCI-60 one-dose screen, 48 h (100 = growth as untreated, 0 = no growth, -100 = all killed)
Common to all, as to conditions: 10 µM unless noted

For test [1], the system named is SR leukemia.
Test [2] concerns RPMI-8226 leukemia.
Test [3] concerns OVCAR-8 ovarian.
In test [4] the test system is OVCAR-5 ovarian.
Test [5] relates to SK-OV-3 ovarian.
Test [6] deals with IGROV1 ovarian.
In test [7] the test system is OVCAR-3 ovarian.
Test [8] relates to HS 578T breast.
Test [9] has as its system NCI/ADR-RES ovarian.
In test [10] the test system is T-47D breast.
Test [11] concerns BT-549 breast.
The test system of test [12] is MDA-MB-435 melanoma.
Test [13] deals with SW-620 colon.
The test system of test [14] is MCF7 breast.
Test [15] relates to HCT-116 colon.
Test [16] has as its system HCC-2998 colon.
Test [17] has as its system KM12 colon.
Test [18] deals with OVCAR-4 ovarian.

For `O=C(Nc1ccc(OCc2nnc(-c3ccc(Cl)cc3)o2)c(F)c1)Nc1ccc(Cl)c(Cl)c1`, the growth in test [1] is 21.4%; in test [2] it was 57%; in [3] it was 60.2%; in [4], 66.6%; in [5], 60.6%; in test [6], 66.5%. Moreover, the growth is 25.9% in test [7]; 32% in test [8]; 65.2% in test [9]; 55.8% in [10]; 93.6% in [11]; 73.1% in [12]. The growth in [13] was 47%; in test [14], 50.3%; in test [15] it was 29.7%; in test [16], 85.4%; in test [17] it was 53.7%.

With `COc1cc(C(=O)/C=C/c2cc(C(=O)c3cc(OC)c(OC)c(OC)c3)ccc2OC)ccc1N`, the growth in [1] is -7.95% (active); in test [2] it was -9.87% (active); in test [3], 4.2% (active); in [4], -54.1% (active); in test [7], -53% (active); in [8], 46.1%. Besides, the growth in test [9] is 1.57% (active); in test [10], 18%; in test [11], -51.3% (active); in test [12] it was 2.47% (active); in test [13] it was -57.3% (active); in test [14], 6.6% (active). For the same compound, the results for the growth in test [15], in test [16] and in [17] were -73.8% (active), -80% (active) and -57.2% (active), respectively.

In the case of `CCN1C(=S)N(CC)C2Nn3c(s/c(=C4\C(=O)N(C)c5ccccc54)c3=O)=NC21` (stereo not drawn), the growth in [1] is 22.6%; in test [2] it was 36.8%; in test [3], 54.5%; in [4], 67.5%; in [18] it was 47.5%; in test [6], 53.3%. In addition, the growth was 20.2% in [7]; 48.8% in [8]; 6.63% (active) in test [9]; 74.7% in test [11]; -43.1% (active) in [12]; 41.1% in [13]. The growth is 29.8% in test [14], 7.36% (active) in test [15], 79% in [16] and 27.4% in [17].

For `COc1ccc(C(=O)/C=C/c2cc(C(=O)c3cc(OC)c(OC)c(OC)c3)ccc2OC)cc1`, the growth was 6.69% (active) in test [1]; 14.6% in test [2]; 43.8% in test [3]; 45% in test [4]; 60.6% in [7]; 62.5% in test [8]. The growth in test [9] is 26.5%; in [10], 68%; in test [11], 73.7%; in [12], 51.8%; in test [13], 13.8%; in [14], 20.9%. Besides, the growth in test [15] is 19.8%; in test [16] it was 93.1%; in test [17] it was 40.6%.

In the case of `CC(=O)/C=C/c1cc2cc(Cl)ccc2[nH]c1=O`, the growth in test [1] was 5.65% (active); in [2], 54.5%; in test [3], 92.2%; in [4] it was 95.3%; in [18], 90.5%; in [7], 84.7%. In addition, the growth was 89.7% in test [8]; 100% in [9]; 50% in [10]; 65.5% in test [11]; 94.2% in test [12]; 80.4% in test [13]. Moreover, the growth in [14] was 30.5%; in [15] it was 48.1%; in [16], 95.2%; in [17] it was 60%.

Regarding `CC(=O)Nc1nc(C(=O)N2N=C(C)/C(=C/c3ccccc3)C2=O)cs1`, the growth in test [1] was 90.7%; in [2], 102%; in [3], 105%; in test [4] it was 99.9%; in [18], 110%; in [6], 101%. In addition, the growth is 111% in [8]; 110% in test [9]; 98.6% in [10]; 107% in test [11]; 106% in [12]; 107% in test [13]. The growth in test [14] is 95.9%; in [15], 98.3%; in test [16], 104%; in test [17] it was 102%.

Regarding `CCCCCCCC/C=C\CCCCCCCCOc1ccccc1CCOP(=O)(O)OCC[N+](C)(C)C`, the growth in [1] is 42.4%; in [2], -0.933% (active); in test [3], 60.3%; in test [4] it was 85.1%; in [18] it was 80.3%; in test [6], 9.7% (active). In addition, the growth is 56.4% in test [7]; 88% in test [8]; 98.4% in test [9]; 88.3% in test [11]; 92.7% in test [12]; 67.8% in [13]. Besides, the growth is 74.2% in test [14], 27.2% in test [15], 74.3% in test [16] and 21.8% in test [17].

As to `CCN1C(=O)N(CC)C2C1NN=c1s/c(=C3\C(=O)N(C4CCCC4)c4ccccc43)c(=O)n12` (stereo not drawn), the growth is 0.0502% (active) in test [1]; -0.279% (active) in test [2]; 23% in [3]; 49.7% in test [4]; 46.1% in test [18]; 31.9% in test [6]. Also, the growth in [7] is -35.3% (active); in test [8] it was -7.85% (active); in test [9], -22.8% (active); in [11], 20%; in test [12], -42.8% (active); in [13], 28.5%. Besides, the growth in test [14] is 21.4%; in test [15], 0.802% (active); in test [16], -16.7% (active); in test [17], 10.9%.

`CCCCCC/C=C\CCCCCCCCOc1ccc(CCOP(=O)(O)OCC[N+](C)(C)C)cc1`: the growth is 50.7% in test [1]; 23.8% in test [2]; 80.9% in test [3]; 90.3% in test [4]; 86.1% in test [18]; 42.6% in test [6]. For the same compound, the growth in test [7] is 74.8%; in [8], 89.5%; in [9] it was 100%; in test [11] it was 91.2%; in test [12], 100%; in test [13], 93.2%. For the same compound, the growth in test [14] is 79.2%; in [15], 50.2%; in test [16], 89.2%; in test [17], 59.3%.
